# The list is not random: actives were taken first. Their share in the collection is about 21%.
# HCV inh = qHTS Assay for Inhibitors of Hepatitis C Virus (HCV); Huh7.5.1 HCVcc-Cre infection, luciferase reporter, 44 h; Potency, µM (top dose mostly 41.8 µM), for the others: top-dose activity change, negative = inhibition, actives largely listed as inhibitors; 340,000 tested, 3.4% active; AID 651820, 2012; also: potency is read from the fitted curve at half-maximal effect; % is scaled to controls: 0 for no effect and ±100 for the full control effect
#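 Whole-lifecycle infectious HCVcc-Cre system; cells 1,000/well, compound then virus (~0.5 moi) added 4 h after plating, 44 h culture. Luciferase read 15 sec following 15 min substrate incubation, room temp.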
# CHX counter = Cycloheximide Counterscreen for Small Molecule Inhibitors of Shiga Toxin; max response, %; AID 2314, 2010; 300,000 tested, 12% active; cell reporter, cycloheximide protein synthesis inhibition counterscreen; in the data active = max response mostly above about 13%, no sharp cut-off; inactive = mostly below about 14%; also: read at 38.3 µM for the half of the compounds with a filed dose; 0% is about no effect
# Pf growth 48h = Primary qHTS for delayed death inhibitors of the malarial parasite plastid, 48 hour incubation; P. falciparum luciferase growth in erythrocytes, 48 h; Potency, µM (titrated, usually from 28.7 µM), without a hit: at the top dose activity change, negative = inhibition, hits mostly inhibitors; 310,000 tested, 5.9% active; also: potency is read from the fitted curve at half-maximal effect; % is scaled to controls: 0 for no effect and ±100 for the full control effect
#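 In quantitative HTS format, infected erythrocytes bearing luciferase-reporter parasites were treated for a single generation at 37 C. Luminescence after adding detection reagent served as the growth measure.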
# Shiga toxin inh = A qHTS for Small Molecule Inhibitors of Shiga Toxin; Vero cells, Shiga toxin protein synthesis inhibition reporter; inhibition, % at 38.7 µM; 290,000 tested, 9.2% active; AID 2315, 2010; in the data active = inhibition mostly above about 28%, no sharp cut-off; inactive = mostly below about 43%; also: 0% is about no effect
# HCMV inh = qHTS Assay for inhibitors of the human cytomegalovirus (HCMV) | HFF cells, HCMV-luciferase reporter, 72 h; hits give low values | activity change, negative = inhibition, % at 57.5 µM | 410,000 tested, 4.5% active | AID 1259415, 2018; in the data active = activity change below about -60%; inconclusive = no clear call, values can overlap the other calls; inactive = above about -39%; also: % is scaled to controls: 0 for no effect and ±100 for the full control effect
#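 Two-dose cell screen: HFF monolayers treated with compounds and infected with luciferase-expressing HCMV at 1 PFU/cell, 72 h at 37C, then lysed for luciferase measurement.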
# Pf growth 96h = Primary qHTS for delayed death inhibitors of the malarial parasite plastid, 96 hour incubation. 320,000 tested, 6.9% active. AID 504834, 2011. P. falciparum luciferase reporter growth, 96 h. Potency, µM (doses to about 28.7 µM), for the others: top-dose activity change, negative = inhibition, most hits filed as inhibitors; also: potency is read from the fitted curve at half-maximal effect; % is scaled to controls: 0 for no effect and ±100 for the full control effect
#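 Plates of compound plus infected erythrocytes (2% hematocrit, 0.05% parasitemia final) incubate 96 hours, 37 C, 5% CO2. Detection reagent added; reduced luminescence from the parasites' luciferase reporter flags inhibition.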
# * marks the source's active call; other numbers are inactive results; ? = inconclusive; . = not tested or not shown; + = active, no number; [ ] = remark or other dose. Unless noted, calls follow the shape of the dose curve; as a rule, active = well fitted inhibition curve with a large enough effect; inconclusive = small, poorly fitted or top-dose-only effect, or another doubt; inactive = no such curve, though single readings can be large or run the other way.
SMILES,HCV inh,CHX counter,Pf growth 48h,Shiga toxin inh,HCMV inh,Pf growth 96h
CC(C)(C)OC(=O)NCCCCCNC(=O)c1ncn(Cc2ccccc2)c1C(=O)NCCCCCNC(=O)OC(C)(C)C,?,.,.,.,-8,.
O=C(Nc1cccc(Br)c1)c1ccn[nH]1,18%,45*,78%,35*,13,0.66µM*
CCc1ccccc1Nc1nc2ccccc2n1C,5%,11,?,16,?,79%
COc1cc(C2c3cc4c(cc3OC(NCc3ccccc3)C2C)OCO4)cc(OC)c1OC (stereo not given),-9%,.,.,.,-80*,.
Cc1cccc(-n2cc(CN3CCCN(C=O)CC3)c(-c3cccc(F)c3)n2)c1,0%,24*,?,52*,4,-25%
COc1ccccc1CNc1nc2c(S(=O)(=O)c3ccc(C)c(C)c3)nnn2c2ccc(Cl)cc12,.,.,.,.,13,.
O=c1oc2ccccc2cc1-c1csc(NN=C2CCCC2)n1,-6%,14*,21%,15,-4,?
CCn1c(SCC(=O)N2CCCc3ccccc32)nnc1-c1c[nH]c2ccccc12,?,-4,?,-12,-26,7%
COc1ccc(NC(=O)C[C@H]2C(=O)N(C3CCCCC3)C[C@@H]2CSC)cc1,.,.,.,.,-10,.
CCOCCc1nnc(NC(=O)C2CCN(C(=O)c3ccco3)CC2)s1,4%,-3,-13%,-1,11,?
Cc1cccc(COc2ccccc2C(=O)N(C)CC(=O)Nc2cccc(F)c2)c1,?,.,?,.,-5,4.1µM*
CC(=O)c1ccc(Nc2ccc(-c3ccccc3C)nn2)cc1,-9%,55*,-8%,107*,23,10%
CC(NC(=O)CCCOc1ccc(Cl)cc1)c1ccccc1 (stereo not given),-2%,-4,-21%,16,-24,2%
C/C(=N\NC(=O)c1ccn(C)n1)c1ccc(NC(=O)C2CCCC2)cc1,10%,31*,27%,79*,-36,12%
CC(=O)c1ccc(Nc2nc(-c3sc(C)nc3C)cs2)cc1,.,.,.,.,-29,.
CC(C)(C)N(Cc1ccccc1)C(=O)COC(=O)CCN1C(=O)C2CC=CCC2C1=O (stereo not given),10%,.,-25%,.,2,2%
CCCCNc1cccc2c1S(=O)(=O)N[C@H](CC(C)C)CO2,.,.,.,.,-37,.
CC(=O)Nc1cccc(Nc2nc(-c3ccccc3)nc3ccccc23)c1,6.3µM*,-2,46%,4,42,?
NNC(=O)c1cn2ccccc2n1,5%,29*,?,60*,-14,-57%
O=C(NCCc1c[nH]c2ccccc12)c1cnccn1,2%,23,78%,38*,65,96%
CN1C(=O)N(C)C(=O)C2(Cc3cc(NC(=O)c4ccc(F)cc4)ccc3N3CCCC32)C1=O (stereo not given),?,10,?,15,9,15µM*
CC(=O)c1cccc(Nc2ccc(-c3ccccc3F)nn2)c1,?,38*,304%,94*,77,6%
O=C(Nc1cccc(S(=O)(=O)Nc2ccc(Cl)cc2)c1)c1ccccn1,?,.,-22%,.,0,?
CCc1ccc2occ(CC(=O)Nc3c(C(=O)c4ccccc4)oc4ccccc34)c2c1,.,.,.,.,-4,.
O=C(c1ccccc1[N+](=O)[O-])N1CCN(c2ccc(N3CCOCC3)nn2)CC1,-11%,.,-17%,.,-5,-5%
Nc1ccccc1Nc1cc(-c2cccc(Cl)c2)nn1-c1ccccc1,-7%,20*,?,+,12,?
Cc1ccc(S(=O)(=O)NC(C)C(=O)OCC(=O)Nc2sccc2C(N)=O)cc1 (stereo not given),.,.,.,.,7,.
CCOC(=O)C(=COC(=O)c1ccccc1)NC(=O)Cc1ccccc1,11%,.,.,.,0,.
